The source of these data is PubChem BioAssay.

Each structure is given as a SMILES string. Unmarked numbers belong to inactive results. How the calls were made is not given here.

The test system of the assay is Aerobactin synthetase IucA (Klebsiella pneumoniae hvKP1). Put plainly: Biochemical IucA enzyme inhibition primary screen of the Spectrum library (AID 1346200).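 Further: 100% = wells without compound and 0% = wells lacking enzyme.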 The settings on record: malachite green pyrophosphate, A620, at 8 µM, hits give low values.
For the molecule `CC1(C)CCCC2(C)C3C1[C@@H](O)C2(C)C[C@H]3O` (stereo not given in full), the activity remaining was 105%.

In the case of `COc1ccc2c(c1)[C@@]1(C)CCC(=O)C[C@H]1CC2`, the activity remaining is 101%.

On to `CC[C@@H](C(=O)C(C)[C@@H](O)[C@H](C)CCc1ccc(C)c(O)c1C(=O)O)C1OC(CC)(C2CC[C@](O)(CC)[C@H](C)O2)C[C@@H]1C` (stereo not given in full), for which the activity remaining was 111%.

Turning to `C[C@H]1O[C@H](O[C@H]2[C@H](O)[C@@H](O)[C@@H](O[C@H]3[C@H](O)[C@@H](O)C(O)O[C@@H]3CO)O[C@@H]2CO)[C@H](O)[C@@H](O)[C@@H]1N[C@H]1C=C(CO)[C@@H](O)[C@H](O)[C@H]1O` (stereo not given in full), the activity remaining is 107%.

Turning to `Cc1nnc(NS(=O)(=O)c2ccc(N)cc2)s1`, the activity remaining is 113%.

As to `C[C@@H](N)CO`, the activity remaining was 106%.

On to `CCC1OC(=O)[C@H](C)C(=O)[C@H](C)[C@@H](OC2O[C@H](C)C[C@H](N(C)C)[C@H]2O)[C@](C)(OC)C[C@@H](C)C(=O)[C@H](C)[C@H]2N(CCCCn3cnc(-c4cccnc4)c3)C(=O)OC12C` (stereo not given in full), for which the activity remaining is 121%.

In the case of `C=C1C(=O)OC2CC1C(OC(C)=O)C/C(C)=C/CC/C(C)=C/CC[C@]2(C)O` (stereo not given in full), the activity remaining was 123%.

`COC(=O)[C@@H]1C(O)CC[C@H]2CN3CCc4c([nH]c5ccccc45)[C@@H]3C[C@@H]21` (stereo not given in full): the activity remaining is 96.8%.

Consider `CCOC(=O)[C@H](CCc1ccccc1)N[C@@H](C)C(=O)N1Cc2ccccc2C[C@H]1C(=O)O`, for which the activity remaining is 95.9%.

`Cc1c(NC(C)C)c(=O)n(-c2ccccc2)n1C`: the activity remaining is 105%.

In the case of `CCOC(=O)C(C)(N)Cc1ccc(O)c(O)c1` (stereo not given), the activity remaining was 105%.

`CCCc1nn(C)c2c(=O)[nH]c(-c3cc(S(=O)(=O)N4CCN(C)CC4)ccc3OCC)nc12`: the activity remaining is 97%.

Take `COc1ccc2nc(S(=O)Cc3ncc(C)c(OC)c3C)[nH]c2c1` (stereo not given): the activity remaining was 126%.

For the molecule `CC(C)(CO)C(O)C(=O)NCCCO` (stereo not given), the activity remaining is 118%.

As to `O=c1cccc2ccc(O)c(O)c2c1O`, the activity remaining is 86.6%.

As to `CCCCCN=C(N)N/N=C/c1c[nH]c2ccc(OC)cc12`, the activity remaining is 108%.

As for `NC(C(=O)O)C(O)C(=O)O` (stereo not given), the activity remaining is 97.5%.

As for `Cc1ncc([N+](=O)[O-])n1CCO`, the activity remaining was 75.6%.

On to `CC(C)[C@@H]1CC[C@@H](C)CC1=O`, for which the activity remaining was 120%.

With `O=C(Nc1ccc(C(=O)O)c(O)c1)c1ccccc1`, the activity remaining is 89.3%.

With `COc1cc([C@H]2Oc3cc([C@H]4Oc5cc(O)cc(O)c5C(=O)[C@@H]4O)ccc3O[C@@H]2CO)ccc1O`, the activity remaining is 122%.

Regarding `COc1cc(OC)c(C(C)=O)c(O)c1C`, the activity remaining is 101%.

On to `O=C(O[C@@H]1Cc2c(O)cc(O)cc2O[C@@H]1c1cc(=O)c(O)c2c(O)c(O)cc([C@H]3Oc4cc(O)cc(O)c4C[C@H]3O)c2c1)c1cc(O)c(O)c(O)c1`, for which the activity remaining is 106%.

Turning to `CCN(CC)Cc1ccc(Nc2ccnc3cc(Cl)ccc23)cc1O`, the activity remaining is 102%.

With `Cc1cc(O)cc(=O)o1`, the activity remaining is 116%.

As to `CCC(CCC(C)C1CCC2C3CC=C4C[C@@H](OC(C)=O)CC[C@]4(C)C3CC[C@]12C)C(C)C` (stereo not given in full), the activity remaining was 114%.

Turning to `O=C(N[C@@H](CO)[C@H](O)c1ccc([N+](=O)[O-])cc1)C(Cl)Cl`, the activity remaining was 114%.

For the molecule `COc1ccc(-c2coc3cc(O)ccc3c2=O)cc1`, the activity remaining was 109%.

With `COc1cc2c3cc1Oc1cc(ccc1O)C[C@@H]1c4c(cc(OC)c(O)c4Oc4ccc(cc4)C[C@@H]3N(C)CC2)CC[N+]1(C)C`, the activity remaining was 99.6%.

With `CC(C)NCC(O)c1ccc2ccccc2c1` (stereo not given), the activity remaining is 102%.

`COc1c(CC(=O)c2cc3c(cc2O)OC(C)(C)C(O)C3)ccc2c1C=CC(C)(C)O2` (stereo not given): the activity remaining is 96.2%.

For `CCOC(=O)NNc1nncc2ccccc12`, the activity remaining was 118%.

For `Oc1ccc2c(c1)OCC1c3cc4c(cc3OC21)OCO4` (stereo not given), the activity remaining is 87.4%.

As for `CC(=O)O[C@H]1C[C@@]2(C)[C@@H](C[C@@H](O)C3[C@]2(C)CC[C@H]2[C@H](C)[C@H](O)CC[C@]32C)/C1=C(/CCC=C(C)C)C(=O)O` (stereo not given in full), the activity remaining is 110%.

For the molecule `Oc1ccc(Cl)cc1Cc1cc(Cl)ccc1O`, the activity remaining was 108%.

On to `Nc1ccc(C(=O)NCC(=O)O)cc1`, for which the activity remaining was 111%.

Turning to `CC(=O)OC1CCC2C3CCc4cc(O)ccc4C3CCC12C` (stereo not given), the activity remaining is 123%.

As to `COC1C(O)C(O[C@H]2CC[C@]3(C=O)C4C(CC[C@]3(O)C2)[C@@]2(O)CC[C@H](C3=CC(=O)OC3)[C@@]2(C)C[C@H]4OC(C)=O)OC(C)C1OC(C)=O` (stereo not given in full), the activity remaining was 122%.

With `O=c1oc2cc(O)ccc2s1`, the activity remaining is 110%.
